GPR32 ag – agonists of human resolvin D1 receptor DRV1 (GPR32) | O75388 | activation, % at 76.9 µM | actives 2.5% (n = 48,000) | CHO-K1 GPR32 beta-arrestin PathHunter luminescence, 90 min; zero percent set by DMSO-only wells | AID 1346428;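 active means activation of at least 60% and not above a set upper limit, about 1 call in 100 departs from these limits; inconclusive means activation of 40% to 60%, or above that upper limit; inactive means activation under 40%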; further: 0% is about no effect
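Cells are plated overnight, treated with compounds in DMSO for 90 minutes at 37 °C, and developed with PathHunter detection reagent for 1 hour before luminescence is read; signal reflects beta-arrestin binding to GPR32 in engineered CHO-K1 cells.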
HTT prom inh – HTT promoter inhibition; AID 1508623; actives 0.93% (n = 48,000); Potency, µM (series often up to 57.5 µM), for the others: at the highest dose activity change, negative = inhibition, most hits filed as inhibitors; HEK293 HTT promoter firefly luciferase reporter, 24 h; further: potency means the concentration at half of the fitted maximal effect; nearly all actives have a fitted effect of over 50% in size
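HEK293 Fluc reporter, 2,500 cells/well, 24 h pre-culture; cpds up to 57.5 uM final, 24 h 37 degrees C; Dual-Glo, 10 min RT; normalized vehicle = 0%, zero RLU = -100%.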
HTT-AS promoter – activators of huntingtin-antisense promoter activity; HEK293 HTT-AS promoter firefly luciferase reporter, 24 h; response scale: percent change from vehicle, -100% = no light; Potency, µM (titrated, usually from 57.5 µM), for inactives: at the top dose activity change, positive = activation, most hits filed as activators; actives 0.24% (n = 48,000); AID 1508624; further: potency means the concentration at half of the fitted maximal effect; nearly all actives have a fitted effect of over 55% in size
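HEK293 luciferase promoter-reporter cells (2,500/well) plated 24 h, then compounds added at up to 57.5 uM final for 24 h at 37 °C. Firefly luminescence by Dual-Glo, normalized to vehicle (0%) and zero RLU (-100%).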
NTMT1 inh – blocks human N-terminal methyltransferase 1 activity | NTMT1 MTase-Glo SAH luminescence, purified enzyme | Q9BV86 | actives 2.5% (n = 59,000) | Potency, µM (series often up to 114 µM), for inactives: at the top dose activity change, negative = inhibition, actives largely listed as inhibitors;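 further: potency means the concentration at half of the fitted maximal effect; plate controls were DMSO vehicle for no effect and no enzyme for full effect; nearly all actives have a fitted effect of over 65% in size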
Target sequence (Q9BV86 whole entry, looked up): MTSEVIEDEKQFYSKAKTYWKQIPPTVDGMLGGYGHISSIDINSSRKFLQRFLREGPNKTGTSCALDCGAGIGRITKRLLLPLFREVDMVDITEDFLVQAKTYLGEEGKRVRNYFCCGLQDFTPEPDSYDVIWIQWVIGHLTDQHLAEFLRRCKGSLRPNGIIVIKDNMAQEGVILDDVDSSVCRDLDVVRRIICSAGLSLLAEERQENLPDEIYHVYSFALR
Sfp PPTase inh – inhibitors of Bacillus subtilis Sfp PPTase, optimization followup; shares compounds with NTMT1 inh; actives 78% (n = 230); Potency, µM (titrated, usually from 114 µM), for inactives: top-dose activity change, negative = inhibition, most hits filed as inhibitors; AID 540350; purified Sfp PPTase enzyme activity, qHTS
HM489 growth – Sfp PPTase inhibitors: growth inhibition of B. subtilis HM489; Potency, µM (highest dose often 114 µM), inactives show top-dose activity change, negative = inhibition, most hits filed as inhibitors; AID 540353; shares compounds with NTMT1 inh; B. subtilis HM489 (acpS-) growth, BacTiter-Glo, 5 h; actives 50% (n = 220)
Sfp gel opt – inhibitors of Bacillus subtilis Sfp PPTase, gel-based followup | AID 540355 | Potency, µM (series often up to 250 µM), for the others: top-dose activity change, negative = inhibition, actives largely listed as inhibitors | shares compounds with NTMT1 inh | purified Sfp PPTase, gel-based product detection | actives 54% (n = 220)
Sfp gel – Sfp phosphopantetheinyl transferase inhibition, gel detection; shares compounds with NTMT1 inh; Potency, µM (doses to about 250 µM), without a hit: top-dose activity change, negative = inhibition, actives largely listed as inhibitors; purified Sfp PPTase, gel-based product detection; AID 602362; actives 90% (n = 45)
Sfp inh SAR2 – inhibitors of Bacillus subtilis Sfp PPTase, SAR round 2 | shares compounds with NTMT1 inh | purified Sfp enzyme, PPTase activity, qHTS | Potency, µM (doses to about 57.1 µM), inactives show at the highest dose activity change, negative = inhibition, usual class: inhibitors | actives 87% (n = 230) | AID 602370
hGST ctr – counter-screen for Sfp PPTase inhibitors: hGST A1-1 inhibition; shares compounds with NTMT1 inh; hGST A1-1 enzyme activity counter-screen, qHTS; Potency, µM (titrated, usually from 114 µM), for inactives: top-dose activity change, negative = inhibition, usual class: inhibitors; 55 tested, under 10 active; AID 602391
HSD17B4 counter – inhibits human HSD17B4, off-target for HPGD inhibitors; shares compounds with NTMT1 inh; purified HSD17B4, estradiol/NAD+, NADH fluorescence; Potency, µM (series often up to 57.1 µM), inactives show at the top dose activity change, negative = inhibition, actives largely listed as inhibitors; actives 10% (n = 230); AID 743187
ALDH1A1 inh – counter-screen for HPGD inhibitors: human ALDH1A1 inhibition; shares compounds with NTMT1 inh; recombinant ALDH1A1, NADH fluorescence, propionaldehyde/NAD+; Potency, µM (doses to about 57.1 µM), inactives show at the top dose activity change, negative = inhibition, actives largely listed as inhibitors; actives 93% (n = 230)
The depositor's hits bear a star; ? = inconclusive; . = no result shown; ! = not active in a repeat; [ ] = remark or other dose. Most compounds without a hit are left out; they make up all but 4.6% or so of the library. Unless noted, the call rests on the fitted dose curve; in most records, active means well fitted curve in the direction sought with a large enough effect; inconclusive means small, poorly fitted or top-dose-only effect, or another doubt; inactive means no such curve, though single readings can be large; an effect the other way counts as inactive or inconclusive.

SMILES	GPR32 ag	HTT prom inh	HTT-AS promoter	NTMT1 inh	Sfp PPTase inh	HM489 growth	Sfp gel opt	Sfp inh SAR2	HSD17B4 counter	ALDH1A1 inh	others
CC(=O)c1ccc(NC(=O)c2nc(-c3ccccc3)n(-c3ccccc3)n2)cc1	-10	-2%	-14%	0%	.	.	.	.	.	.
FC(F)(F)c1cccc(N2CCN(C(=S)Nc3cc(C(F)(F)F)ccn3)CC2)c1	.	.	.	?	5.1µM*	7.4µM*	?	?	-12%	19µM*	Sfp gel=-5%;hGST ctr=?
COc1cccc(NC(=S)N2CCN(c3ccc(Cl)c(Cl)c3)CC2)n1	.	.	.	.	?	30%	95µM*	8.1µM*	?	6.1µM*	Sfp gel=107µM*;hGST ctr=?
Cc1ccc(NC(=O)c2cnn3c(C)cc(C)nc23)c(C)c1	.	.	.	8%	.	.	.	.	.	.
CCOC(=O)C1CCN(C(=O)C(C)(C)NC(=O)Nc2ccc(Oc3ccccc3)cc2)CC1	.	.	.	3%	.	.	.	.	.	.
Cc1cc(NC(=O)c2ccco2)cc(-c2nc3ccccc3o2)c1O	27	-6%	3%	29%	.	.	.	.	.	.
Cc1cc(C)nc(NC(=S)N2CCN(c3cncs3)CC2)c1	.	.	.	?	7.4µM*	25%	16µM*	4.6µM*	-18%	24µM*
Cc1cc(C)nc(NC(=S)N2CCN(c3ccc(N4CCCC4)nn3)CC2)c1	.	.	.	?	?	?	13µM*	5.8µM*	27µM*	19µM*
FC(F)(F)c1cccc(N2CCN(C(=S)Nc3cnccn3)CC2)c1	.	.	.	.	?	-53%	158µM*	?	30µM*	24µM*
Cc1nnc(-c2cnn(C)c2N)n1CCc1ccccc1	.	.	.	3%	.	.	.	.	.	.
COc1cccc(NC(=S)N2CCN(c3cccc(C(F)(F)F)c3)CC2)n1	.	.	.	.	13µM*	42µM*	20µM*	11µM*	19µM*	15µM*
Cc1cc(C)nc(NC(=S)N2CCN(c3ncccc3Cl)CC2)c1	.	.	.	?	3.7µM*	-17%	?	2µM*	-17%	19µM*
Cc1cc(C)nc(NC(=S)N2CCN(c3ccc4cn(C)nc4c3)CC2)c1	.	.	.	?	13µM*	12%	-68%	11µM*	?	22µM*
COc1cccc(CNC(=O)Nc2nc(-c3ccncc3)cs2)c1	.	.	.	-9%[57.5 µM]	.	.	.	.	.	.
